# BAZ2B block: BAZ2B (human) inhibition. Q9UIF8. Potency, µM (highest dose often 114 µM), without a hit: at the top dose activity change, negative = inhibition, usual class: inhibitors. hit rate 4.4% among 360,000. AlphaScreen BAZ2B-H3K14Ac peptide displacement. AID 504333; note: % is set by controls: 0 for no effect and ±100 for the full control effect; nearly all actives have a fitted effect of over 60% in size
#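 BAZ2B 50 nM plus b-H3(5-23)K14Ac 50 nM, PBS pH 7.4/0.01% Tween-20, 30 min RT; compound added (max 110 uM), 30 min RT; streptavidin donor/Ni-chelate acceptor beads 10 ug/mL final, 20 min dark; AlphaScreen read.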
# L3MBTL1 inh: inhibitors of human L3MBTL1 | AlphaScreen L3MBTL1–H3K9me1 peptide binding | hit rate 0.66% among 230,000 | Potency, µM (titrated, usually from 57.1 µM), without a hit: at the top dose activity, negative = inhibition, hits mostly inhibitors | Q9Y468; note: % is set by controls: 0 for no effect and ±100 for the full control effect; nearly all actives have a fitted effect of over 60% in size
# Target sequence (Q9Y468 whole entry, looked up): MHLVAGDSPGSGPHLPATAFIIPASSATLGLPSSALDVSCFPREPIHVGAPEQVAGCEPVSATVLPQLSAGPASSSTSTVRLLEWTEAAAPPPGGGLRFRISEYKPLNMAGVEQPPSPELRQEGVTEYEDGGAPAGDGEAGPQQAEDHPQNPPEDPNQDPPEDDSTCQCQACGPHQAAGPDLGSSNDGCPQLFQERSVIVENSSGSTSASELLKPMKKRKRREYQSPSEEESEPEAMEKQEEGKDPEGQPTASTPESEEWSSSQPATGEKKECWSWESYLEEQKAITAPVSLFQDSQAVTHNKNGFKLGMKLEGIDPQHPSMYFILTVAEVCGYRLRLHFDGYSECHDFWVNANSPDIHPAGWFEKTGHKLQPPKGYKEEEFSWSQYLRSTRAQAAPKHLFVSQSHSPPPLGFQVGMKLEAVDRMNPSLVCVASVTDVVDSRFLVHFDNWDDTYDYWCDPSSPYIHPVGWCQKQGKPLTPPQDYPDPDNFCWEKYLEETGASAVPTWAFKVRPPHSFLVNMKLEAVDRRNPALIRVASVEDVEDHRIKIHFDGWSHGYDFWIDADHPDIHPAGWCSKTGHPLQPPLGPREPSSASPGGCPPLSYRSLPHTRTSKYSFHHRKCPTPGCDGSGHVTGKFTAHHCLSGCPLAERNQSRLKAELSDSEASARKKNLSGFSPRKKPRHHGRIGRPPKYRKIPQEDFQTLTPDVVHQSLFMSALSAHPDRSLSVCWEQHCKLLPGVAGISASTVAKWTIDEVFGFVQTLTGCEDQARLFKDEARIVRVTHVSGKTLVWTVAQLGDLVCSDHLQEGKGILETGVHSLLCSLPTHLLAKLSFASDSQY
#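 AlphaScreen assay: L3MBTL1 (50 nM final) was preincubated 30 min at room temperature with biotinylated H3(1-15)K9me1 peptide (75 nM final), then 30 min with library compounds; streptavidin donor and nickel chelate acceptor beads (10 ug/mL final) added, 30 min dark.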
# Sfp inh: Sfp phosphopantetheinyl transferase inhibition | Q9F4F7 | Potency, µM, for inactives: largest response in the series, negative = inhibition, hits mostly inhibitors | hit rate 3.5% among 310,000 | Biochemical Sfp PPTase activity, qHTS;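 note: the enzyme is Sfp with the accession as filed and its product quenches rhodamine fluorescence; 0% = enzyme reaction without inhibitor and -100% = no enzyme wells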
#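 Reaction rates are the 30-min fluorescence difference (ex 525, em 598 nm) in wells containing 15 nM Sfp, 5 uM rhodamine-CoA and 12.5 uM BHQ-2-YbbR at pH 7.6 with 10 mM MgCl2.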
# G9a inh: blocks human histone lysine methyltransferase G9a. Q96KQ7. G9a H3K9 monomethylation, AlphaScreen, 2 h. Potency, µM (series often up to 102 µM), for the others: at the top dose activity, negative = inhibition, most hits filed as inhibitors. hit rate 8.8% among 350,000. AID 504332; note: % is set by controls: 0 for no effect and ±100 for the full control effect; nearly all actives have a fitted effect of over 75% in size
#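 Methyltransferase reactions run at room temperature for 2 h (20 nM enzyme, 500 nM biotin-H3K9 peptide, 20 uM SAM) after a 15 min compound preincubation; product detected by AlphaScreen beads and anti-H3K9me1 antibody.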
# JMJD2A Tudor: inhibitors of human JMJD2A Tudor domain. O75164. AlphaScreen JMJD2A-Tudor / H3K4me3 peptide binding. Potency, µM (doses to about 114 µM), for the others: top-dose activity change, negative = inhibition, most hits filed as inhibitors. hit rate 4.4% among 390,000. AID 504339; note: % is set by controls: 0 for no effect and ±100 for the full control effect; nearly all actives have a fitted effect of over 50% in size
# HP1b chromo inh: blocks HP1-beta chromodomain binding to methylated histone tails; Potency, µM (doses to about 114 µM), for the others: top-dose activity change, negative = inhibition, actives largely listed as inhibitors; AlphaScreen HP1-beta / biotin-H3K9me3 peptide binding; P83916; hit rate 0.56% among 390,000; note: nearly all actives have a fitted effect of over 70% in size
#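 AlphaScreen: HP1-beta (50 nM) preformed 30 min with biotin-H3(1-18)K9me3 peptide (50 nM) in PBS pH 7.4, 0.01% Tween-20. Compound added for 30 min at RT, then streptavidin donor/nickel chelate acceptor beads (10 ug/mL) for 30 min.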
# * marks the source's active call; other numbers are inactive results; ? = inconclusive; . = not tested or not shown; ! = not confirmed by another sample; [ ] = remark or other dose. A selection: hits, their analogues and other compounds. The true share with any hit is near 12%. Calls come from the whole dose curve; as a rule, active = well fitted curve in the direction sought with a large enough effect; inconclusive = small, poorly fitted or top-dose-only effect, or another doubt; inactive = no such curve, though single readings can be large; an effect the other way counts as inactive or inconclusive. Potency is the fitted concentration of half-maximal effect.
SMILES,BAZ2B block,L3MBTL1 inh,Sfp inh,G9a inh,JMJD2A Tudor,HP1b chromo inh
O=C(CSc1nnc(-c2ccco2)o1)Nc1c(F)cccc1F,-19%,5%,.,-10%[12.7 µM],-8%,39%
Cc1ccc2nc(/N=C(\N)NC(=O)NC3CCCCC3)nc(C)c2c1,-27%,-22%,45µM*,1%,-26%,33%
COc1ccccc1C(=O)N1CCN(C2CCN(Cc3ccccc3)CC2)CC1,56µM*,.,-18%,10µM*,7.9µM*,?
CC(C)(C)NC(=O)C(=O)NNC(=O)c1ccccc1,?,2%,-7%,?,8.9µM*,16%
[O-]c1c[n+](-c2ccccc2)no1,-2%,.,1%,5µM*,-18%,57%
COc1ccc(CNC(=O)N2CCN(C(=O)c3ccccc3)CC2)cc1,5%,-8%,.,-18%,0%,13%
Cc1cccn2c(Nc3ccccc3)c(-c3ccccn3)nc12,18µM*,.,15%,40µM*,13µM*,9%
CCc1ccc2occ(CC(=O)Nc3ccc(C)c(C)c3)c2c1,-2%,.,.,-14%[59 µM],29%,27%
CO/S(=N\S(=O)(=O)c1ccc(Cl)cc1)c1ccc([N+](=O)[O-])cc1 (stereo unspecified),.,.,.,3.2µM*,.,.
N#C/C(=C(/O)CN1CCCC1)c1nc(-c2ccccc2)cs1,?,-6%,32µM*,.,-27%,-6%
O=C(O)CCc1ccc(-c2ccc(Br)cc2)n1Cc1ccco1,50µM*,-22%,-1%,?,79µM*,-16%
O=C(Nc1ccncc1)C1C(=O)c2ccccc2N(Cc2ccccc2)C1=O (stereo unspecified),.,.,.,.,-23%,0%
CN(C)[C@H]1C(=O)C(C(=O)NCN2CCCC2)=C(O)[C@]2(O)C(=O)C3=C(O)c4c(O)cccc4[C@](C)(O)[C@H]3C[C@H]12,.,.,?,1.6µM*,.,.
Cc1ccc(S(=O)(=O)N2CCCCC2)cc1NC(=O)c1cc2ccccc2o1,7%,-4%,.,-6%[12.7 µM],-14%,30%
Clc1ccc(CN2CCc3c([nH]c4ccccc34)C2)cc1Cl,32µM*,.,?,28µM*,16µM*,?
Nn1cnnc1N/N=C/c1ccc(Cl)c([N+](=O)[O-])c1,-28%,-18%,?,45µM*,?,35%
COc1ccc(CC(=O)N2CCN(c3ccccc3)CC2)cc1,-22%,.,7%,7%,-1%,36%
COCCCNC(=O)C1CCCN(c2nn3cc(-c4ccc(C)cc4)nc3s2)C1 (stereo unspecified),-18%,.,.,-4%[59 µM],-26%,2%
O=C(CN1C(=O)COc2ccc(S(=O)(=O)N3CCCC3)cc21)N1CCN(c2ccc(Cl)cc2)CC1,15%,.,.,26%[59 µM],-22%,52%
CC(C)(C)OC(=O)n1c2ccsc2c2cnn(Cc3ccccc3F)c(=O)c21,.,.,.,.,-18%,.
COc1ccc(OC)c(S(=O)(=O)N(C(C)=O)c2ccc3oc(=O)sc3c2)c1,-20%,.,45µM*,35µM*,1%,62%
Cc1cc2cc(CNC(=O)c3ccc4c(c3)OCO4)ccc2[nH]1,?,-11%,9%,50µM*,-34%,-8%
Cc1nn(-c2ccccc2)c2c1C1(C(=O)N3c4c(cccc41)C(C)CC3(C)C)C(C#N)=C(N)O2 (stereo unspecified),?,.,-8%,10µM*,?,-25%
O=S(=O)(c1ccc(C(F)(F)F)cc1)N1CCN(c2nc(-c3ccccc3)nc3ccccc23)CC1,.,.,.,.,-9%,32%
O=C(O)C/C(=C\c1cc2c(cc1Br)OCO2)c1nc2ccccc2s1,-12%,.,?,10µM*,-8%,-13%
SMILES,BAZ2B block,L3MBTL1 inh,Sfp inh,G9a inh,JMJD2A Tudor,HP1b chromo inh
CC1CCCCC1NC(=O)CC1Oc2ccccc2NC1=O (stereo unspecified),11%,.,-4%,-15%,-12%,49%
C=CCN1C(=O)C(CC(=O)O)SC1=Nc1cccc([N+](=O)[O-])c1 (stereo unspecified),-14%,31%,8%,-13%,-20%,39%
C[n+]1ccccc1/C=C1\Sc2ccccc2N1CCO,?,-5%,7%,50µM*,?,33%
COC1C(OC(=O)/C=C/C=C/C=C/C=C/C(=O)O)CCC2(CO2)C1C1(C)OC1CC=C(C)C (stereo unspecified),.,.,-16%,?,.,.
Cc1nc2ncccn2c1-c1csc(Nc2ccc(N(C)C)cc2)n1,32µM*,?,?,7.9µM*,28µM*,?
O=C(NCc1n[nH]c(=S)n1-c1ccccc1)c1cccs1,-19%,-1%,5%,22µM*,16µM*,7%
COc1cc2[nH]c(=S)nc(NCc3ccccc3)c2cc1OC,0%,.,6%,?,-18%,40%
C=C(C(C)=O)C(O)c1ccccc1 (stereo unspecified),.,.,-19%,.,.,.
O=C(CSc1nc2ccccc2s1)Nc1cc(C(=O)O)cc(C(=O)O)c1,5%,.,56µM*,25µM*,-20%,37%
CCOC(=O)CN1c2ccccc2NC(=O)CC1C (stereo unspecified),0%,0%,15%,45µM*,-25%,48%
O=c1[nH]c2sc3c(c2c(=O)n1Cc1ccccc1)CCC3,8%,-5%,6%,-1%,-15%,-14%
Cc1onc(-c2ccccc2)c1C(=O)N(Cc1ccco1)Cc1cccs1,-16%,3%,40µM*,?,-27%,19%
N#Cc1c(-c2ccccc2)nc(SCC(=O)NC2CCCCC2)[nH]c1=O,14%,.,14%,-46%,-3%,24%
CS(=O)(=O)N1CCN(c2ccccc2NC(=O)c2ccc([N+](=O)[O-])o2)CC1,-9%,1%,5%,-3%,3.2µM*,?
O=C1CCN(Cc2ccccc2)C=C1c1ccc(Br)cc1,.,1%,.,.,?,4%
O=C(COC(=O)c1cc(-c2cccs2)nn1-c1ccccc1)Nc1ccc(Cl)c([N+](=O)[O-])c1,1%,-8%,18%,40µM*,-18%,11%
COc1ccc(C2CC(=O)Oc3c(C(CCN4CCN(c5ccccc5)CC4)c4ccc(N(C)C)cc4)c(OC)cc(OC)c32)cc1 (stereo unspecified),4.5µM*,.,-5%,?,5µM*,?

# Assay outcomes from PubChem BioAssay.
